# In PubChem BioAssay AID1893 (NMMLSC, 2009):
# Out of some 5,900 compounds screened, about 120 (2%) were called active. Rule as the data show it: active = percent response mostly above about 71% (no sharp cut-off); inactive = mostly below about 38%. Not all results are given here.
# Tested on: MEKK2 (MAP3K2) mutant PB1 domain binding MEK5, human
# Experiment: mutant MEKK2 PB1-MEK5 binding signal retest – biochemical, single concentration, multiplex bead flow cytometry, confirmation (AID 1893);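 also: higher means compound restores mutant binding toward wildtype level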
# Conditions: Alexa488-MEK5 binding to MEKK2 mutant, at 10 µM, active compounds read high
row,Compound,percent response
1,COCCN1C=C2C(=O)C(C)(OC(=O)C3CCCC3)C(=O)C=C2C=C1c1ccsc1 (stereo not given),-2% (inactive)
2,CC(C)CC(=O)NC(=S)NCc1ccccc1,-3% (inactive)
3,COc1cc(NC(=S)NCc2ccco2)c(OC)cc1Cl,3% (inactive)
4,CC(=O)N1CCN(S(=O)(=O)c2ccc(C)c([N+](=O)[O-])c2)C1C(C)C (stereo not given),-1% (inactive)
5,CN(CC(=O)Nc1cccc(F)c1)CC(=O)Nc1cccc([N+](=O)[O-])c1,-3% (inactive)
6,O=C(NCCCN1CCCCCC1)C1CC(=O)N(C2CCCC2)C1 (stereo not given),-29% (inactive)
7,COC(=O)C1=NN(c2ccccc2)C2C(=O)N(c3ccccc3OC)C(=O)C12 (stereo not given),-1% (inactive)
8,CCOC(=O)N1CCN(CC(=O)n2c(C)c(C)c3ccccc32)CC1,-3% (inactive)
9,O=C(O)/C(=C/c1cccnc1)NC(=O)c1ccccc1,1% (inactive)
10,CC(C)CC(=O)NC(=S)Nc1cc(C(=O)O)ccc1Cl,-1% (inactive)
11,C=C(C)C1CC=C(C)/C(=N\NC(=O)CNc2ccccc2OC)C1 (stereo not given),10% (inactive)
12,Cc1ccc(N(CCC(=O)O)S(=O)(=O)c2cccc(C(F)(F)F)c2)cc1,1% (inactive)
13,Cc1cc(Cl)ccc1OCc1nc(-c2ccncc2)no1,-15% (inactive)
14,Cc1[nH]c2ccc(S(N)(=O)=O)cc2c1C,-1% (inactive)
15,CC(C)(C)NC(=O)Cn1cnc([N+](=O)[O-])n1,-7% (inactive)
16,C=CCN(CC=C)S(=O)(=O)c1ccc(C(=O)Nc2sc3c(c2C(N)=O)CCCCC3)cc1,1% (inactive)
17,COc1ccccc1OCCNCC(O)COc1cccc2[nH]c3ccccc3c12 (stereo not given),34% (inactive)
18,COC(=O)c1nc2n(n1)C(c1ccc([N+](=O)[O-])cc1)C(C(=O)Nc1ccc(Cl)cc1)=C(C)N2 (stereo not given),2% (inactive)
19,CN(C)CCCN(C(=O)COc1ccccc1)c1nc2c(Cl)cccc2s1,18% (inactive)
20,CN1CCN(/N=C/c2ccc(C#N)cc2)CC1,-4% (inactive)
21,CCCCNC(=O)N1CCCC(N(C)CCc2ccc(OC)c(OC)c2)C1 (stereo not given),-2% (inactive)
22,C/C(=N\NC(=O)CNC(=O)C(c1ccccc1)c1ccccc1)c1ccc(C)cc1,7% (inactive)
23,CC(C)CC(=O)N1CCN(Cc2ccccc2Br)CC1,3% (inactive)
24,CCOC(=O)/C(C#N)=C/c1ccc(OCC(=O)Nc2ccccc2)c(OC)c1,1% (inactive)
25,Cc1ccc2c(c1)C1CN(C)CCC1N2S(=O)(=O)c1ccc(Oc2ccc([N+](=O)[O-])cc2)cc1 (stereo not given),61% (inactive)
